In PubChem BioAssay (EPA / NIEHS):
Results filed as inconclusive are left out. Calls of active or inactive are those of the source. The calls were made as follows, unless noted: active = hit-call score of the fitted dose curve at least 0.9, where 1 is the maximum; inactive = score below 0.9.

Experiments:
[1] = target: Glucocorticoid receptor (Homo sapiens) (UniProt P04150); assay: ATG_GR_TRANS: Attagene TRANS-FACTORIAL HepG2 Assay for human Glucocorticoid Receptor (GR) (AID 2282978; active = hit-call score of the fitted dose curve at least 0.9, where 1 is the maximum;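 also: activators score as hits since higher reporter transcript over DMSO is fitted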); details: HepG2 Attagene TRANS GR reporter, mRNA transcription
Glucocorticoid receptor (Homo sapiens), sequence (P04150 whole entry, looked up, the tested form may be a part): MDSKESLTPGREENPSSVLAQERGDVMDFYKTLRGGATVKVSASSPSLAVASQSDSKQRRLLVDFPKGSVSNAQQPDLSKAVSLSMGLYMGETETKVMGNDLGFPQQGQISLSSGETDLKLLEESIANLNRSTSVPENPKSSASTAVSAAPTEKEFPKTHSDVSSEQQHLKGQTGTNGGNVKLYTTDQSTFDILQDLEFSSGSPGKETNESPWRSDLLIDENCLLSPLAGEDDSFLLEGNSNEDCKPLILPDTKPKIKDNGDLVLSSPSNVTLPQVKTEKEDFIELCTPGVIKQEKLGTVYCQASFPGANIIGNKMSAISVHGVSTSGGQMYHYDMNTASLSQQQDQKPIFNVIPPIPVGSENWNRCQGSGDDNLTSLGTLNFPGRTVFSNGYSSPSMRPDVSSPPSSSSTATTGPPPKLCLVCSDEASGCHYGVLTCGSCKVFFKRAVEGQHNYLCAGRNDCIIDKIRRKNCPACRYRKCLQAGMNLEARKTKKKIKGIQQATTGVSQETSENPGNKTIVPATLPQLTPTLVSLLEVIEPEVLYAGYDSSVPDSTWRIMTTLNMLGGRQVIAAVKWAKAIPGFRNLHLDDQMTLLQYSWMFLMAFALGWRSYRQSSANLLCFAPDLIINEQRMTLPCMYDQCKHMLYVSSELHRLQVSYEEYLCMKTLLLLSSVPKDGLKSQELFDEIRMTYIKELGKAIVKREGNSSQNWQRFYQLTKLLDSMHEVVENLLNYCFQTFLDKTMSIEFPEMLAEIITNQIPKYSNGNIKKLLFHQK
Method in brief: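 Measurement of GAL4-UAS-driven reporter mRNA in human HepG2 liver cells 24 h post-dosing, using RT-PCR with fluorescent labelling and capillary electrophoresis; the transfected constructs report exogenous NR-GAL4 chimera activity, fitted upward against DMSO.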

[2] = target: Hepatocyte nuclear factor 4-alpha (Homo sapiens) (UniProt P41235); assay: ATG_HNF4a_TRANS: Attagene TRANS-FACTORIAL HepG2 Assay for human Hepatocyte Nuclear Factor 4 alpha (HNF4a) (AID 2282982; active = hit-call score of the fitted dose curve at least 0.9, where 1 is the maximum); details: HepG2 HNF4a transactivation reporter, mRNA readout
Hepatocyte nuclear factor 4-alpha (Homo sapiens), sequence (P41235 whole entry, looked up, the tested form may be a part): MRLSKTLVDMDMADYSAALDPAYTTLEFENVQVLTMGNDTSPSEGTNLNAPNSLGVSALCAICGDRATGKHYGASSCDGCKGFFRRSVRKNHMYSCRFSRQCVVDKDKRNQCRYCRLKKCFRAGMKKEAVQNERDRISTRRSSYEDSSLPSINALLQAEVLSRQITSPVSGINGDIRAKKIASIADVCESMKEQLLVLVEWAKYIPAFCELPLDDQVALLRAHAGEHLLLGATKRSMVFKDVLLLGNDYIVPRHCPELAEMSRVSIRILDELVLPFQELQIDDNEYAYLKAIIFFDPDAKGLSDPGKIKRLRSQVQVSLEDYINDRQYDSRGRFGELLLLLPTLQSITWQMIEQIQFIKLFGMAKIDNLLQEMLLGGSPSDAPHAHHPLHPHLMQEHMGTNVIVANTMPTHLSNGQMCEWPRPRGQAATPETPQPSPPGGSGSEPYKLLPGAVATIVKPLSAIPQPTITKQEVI
Method in brief: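 Readout is fluorescent reporter-transcript fragments resolved by capillary electrophoresis after RT-PCR from HepG2 cells dosed for 24 h. Cells carried transfected GAL4-UAS reporter constructs measuring exogenous NR-GAL4 chimera activity; DMSO served as baseline.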

[3] = ATG_M_06_TRANS: Attagene TRANS-FACTORIAL HepG2 Assay for M06 Transcription Factor (Internal Marker) (AID 2282983; active = hit-call score of the fitted dose curve at least 0.9, where 1 is the maximum;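 also: reporter transcript level by RT-PCR then capillary electrophoresis fluorescence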); details: HepG2 Attagene TRANS M06 internal marker reporter
Method in brief: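 Transfect HepG2 with MRTUs → dose compounds 24 h → isolate RNA, oligo(dT) RT → PCR with reporter primers → 6-FAM primer extension → HpaI digest → CE fragment analysis. Positive direction vs DMSO.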

[4] = target: Nuclear receptor subfamily 4 group A member 2 (Homo sapiens) (UniProt P43354); assay: ATG_NURR1_TRANS: Attagene TRANS-FACTORIAL HepG2 Assay for human Nuclear Receptor Related Protein 1 (NURR1) (AID 2282985; active = hit-call score of the fitted dose curve at least 0.9, where 1 is the maximum); details: HepG2 Attagene TRANS reporter, mRNA readout
Nuclear receptor subfamily 4 group A member 2 (Homo sapiens), sequence (P43354 whole entry, looked up, the tested form may be a part): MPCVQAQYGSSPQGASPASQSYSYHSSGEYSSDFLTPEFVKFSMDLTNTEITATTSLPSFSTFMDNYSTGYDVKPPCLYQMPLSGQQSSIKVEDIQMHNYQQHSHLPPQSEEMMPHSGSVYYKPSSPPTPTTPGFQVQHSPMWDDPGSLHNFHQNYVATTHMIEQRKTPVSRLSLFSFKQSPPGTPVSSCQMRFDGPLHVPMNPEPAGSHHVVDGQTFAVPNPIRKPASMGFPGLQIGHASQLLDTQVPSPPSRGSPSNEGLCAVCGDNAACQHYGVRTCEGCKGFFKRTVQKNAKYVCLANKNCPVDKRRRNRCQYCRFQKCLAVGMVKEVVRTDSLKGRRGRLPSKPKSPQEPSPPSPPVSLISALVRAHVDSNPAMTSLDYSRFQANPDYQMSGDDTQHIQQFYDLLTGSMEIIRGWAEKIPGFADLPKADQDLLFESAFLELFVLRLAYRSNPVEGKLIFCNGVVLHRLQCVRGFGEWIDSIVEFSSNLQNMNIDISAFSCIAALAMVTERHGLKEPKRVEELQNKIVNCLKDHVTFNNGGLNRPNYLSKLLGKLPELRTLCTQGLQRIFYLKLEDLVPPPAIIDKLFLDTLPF
Method in brief: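 Transient transfection of HepG2, human liver cells, with multiple GAL4-UAS reporter transcription units. Cells dosed 24 h, RNA isolated, reverse-transcribed, PCR-amplified, FAM-labelled, HpaI-digested, sized by capillary electrophoresis. DMSO served as negative control.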

[5] = target: Transcriptional activator Myb (Homo sapiens) (UniProt P10242); assay: ATG_Myb_CIS: Attagene CIS-FACTORIAL HepG2 Assay for human Myeloblastosis (Myb) Proto-Oncogene Transcription Factor (AID 2282986); details: HepG2 Attagene CIS-FACTORIAL Myb reporter transcription; actives raise or lower the signal
Transcriptional activator Myb (Homo sapiens), sequence (P10242 whole entry, looked up): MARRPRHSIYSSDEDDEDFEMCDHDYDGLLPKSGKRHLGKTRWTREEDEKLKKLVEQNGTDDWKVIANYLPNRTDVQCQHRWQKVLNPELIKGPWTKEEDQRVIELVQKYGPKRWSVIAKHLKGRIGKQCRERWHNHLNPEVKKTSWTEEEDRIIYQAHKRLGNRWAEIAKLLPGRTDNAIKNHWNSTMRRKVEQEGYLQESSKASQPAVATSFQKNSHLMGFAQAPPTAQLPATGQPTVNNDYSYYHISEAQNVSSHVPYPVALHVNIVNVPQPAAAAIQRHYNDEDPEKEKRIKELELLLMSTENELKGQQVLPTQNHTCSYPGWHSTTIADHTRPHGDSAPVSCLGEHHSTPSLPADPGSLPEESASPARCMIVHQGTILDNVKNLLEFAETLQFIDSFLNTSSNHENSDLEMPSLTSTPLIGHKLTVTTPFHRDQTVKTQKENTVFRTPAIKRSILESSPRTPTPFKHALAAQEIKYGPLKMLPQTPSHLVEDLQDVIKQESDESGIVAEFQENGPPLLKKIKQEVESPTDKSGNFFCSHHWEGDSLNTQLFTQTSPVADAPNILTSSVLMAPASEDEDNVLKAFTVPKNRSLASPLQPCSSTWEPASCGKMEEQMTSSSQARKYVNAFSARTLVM
Method in brief: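 Fluorescence signals from capillary electrophoresis of RT-PCR-amplified reporter cDNA give the read-out. Cells: HepG2 transfected with multiple cis-regulated reporter units. Exposure lasts 24 hours; DMSO defines baseline for gain or loss of signal.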

[6] = target: Nuclear respiratory factor 1 (Homo sapiens) (UniProt Q16656); assay: ATG_NRF1_CIS: Attagene CIS-FACTORIAL HepG2 Assay for human Nuclear Respiratory Factor 1 (NRF1) Orphan Gene (AID 2282987); details: HepG2 NRF1 cis-element reporter, Attagene multiplex; actives raise or lower the signal
Nuclear respiratory factor 1 (Homo sapiens), sequence (Q16656 whole entry, looked up): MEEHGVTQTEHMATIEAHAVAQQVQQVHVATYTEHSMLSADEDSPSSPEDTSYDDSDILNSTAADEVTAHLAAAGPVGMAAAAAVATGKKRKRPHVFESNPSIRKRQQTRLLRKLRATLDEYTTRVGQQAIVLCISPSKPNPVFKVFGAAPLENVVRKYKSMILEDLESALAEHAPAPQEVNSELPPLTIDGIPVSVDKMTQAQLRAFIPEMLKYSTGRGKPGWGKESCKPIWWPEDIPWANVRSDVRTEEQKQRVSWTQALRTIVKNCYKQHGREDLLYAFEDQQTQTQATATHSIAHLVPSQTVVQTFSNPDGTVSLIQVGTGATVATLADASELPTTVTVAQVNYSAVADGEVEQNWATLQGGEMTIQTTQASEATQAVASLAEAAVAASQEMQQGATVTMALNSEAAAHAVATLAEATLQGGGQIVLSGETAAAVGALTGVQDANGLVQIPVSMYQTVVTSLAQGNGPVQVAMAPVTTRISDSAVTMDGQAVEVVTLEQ
Method in brief: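 Transcriptional reporter readout, one component of a 52-endpoint multiplexed HepG2 panel. Exposure 24 h; mRNA detected via RT-PCR and fluorescent capillary electrophoresis; fitting in both directions against DMSO.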

[7] = ATG_NFI_CIS: Attagene CIS-FACTORIAL HepG2 Assay for human Nuclear Factor I (NFI) (AID 2282989); details: HepG2 cis-regulatory reporter, NFI response element transcription; actives raise or lower the signal
Method in brief: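 Reporter transcription driven by endogenous transcription factors in HepG2 cells; 24 h treatment. Quantitation by labelled RT-PCR fragments on capillary electrophoresis, gain- or loss-of-signal relative to DMSO.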

[8] = target: Myc proto-oncogene protein (Homo sapiens) (UniProt P01106); assay: ATG_Myc_CIS: Attagene CIS-FACTORIAL HepG2 Assay for human Myelocytomatosis (Myc) Proto-Oncogene Transcription Factor (AID 2282990); details: HepG2, Attagene cis-reporter transcription factor activity; actives raise or lower the signal
Myc proto-oncogene protein (Homo sapiens), sequence (P01106 whole entry, looked up, the tested form may be a part): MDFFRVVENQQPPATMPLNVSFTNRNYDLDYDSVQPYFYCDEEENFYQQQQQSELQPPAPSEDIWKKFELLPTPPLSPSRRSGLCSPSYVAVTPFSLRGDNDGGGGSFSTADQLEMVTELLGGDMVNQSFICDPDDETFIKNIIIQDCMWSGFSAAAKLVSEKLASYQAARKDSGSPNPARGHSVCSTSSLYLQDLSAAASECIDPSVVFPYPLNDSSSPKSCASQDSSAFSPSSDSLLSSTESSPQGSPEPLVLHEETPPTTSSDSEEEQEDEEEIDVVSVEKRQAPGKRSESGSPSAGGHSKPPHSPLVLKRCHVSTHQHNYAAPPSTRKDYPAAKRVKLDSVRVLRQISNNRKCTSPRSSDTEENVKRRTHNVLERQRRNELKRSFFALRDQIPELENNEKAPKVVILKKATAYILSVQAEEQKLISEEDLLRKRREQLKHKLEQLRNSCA
Method in brief: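 After 24 h chemical treatment of HepG2 cells carrying multiplexed cis-regulated reporter constructs, reporter transcripts quantified by RT-PCR and capillary electrophoresis of fluorescent fragments. Gain or loss fitted against DMSO baseline.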

[9] = ATG_NRF2_ARE_CIS: Attagene CIS-FACTORIAL HepG2 Assay for human Nuclear Factor Erythroid 2 Related Factor 2 (NFR2) response to Antioxidant Response Elements (ARE) (AID 2282992); details: HepG2 Attagene ARE/NRF2 reporter, transcription factor activity; actives raise or lower the signal
Method in brief: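 Transient MRTU transfection of HepG2; 24 h compound exposure; TriZol RNA, RT with oligo(dT), PCR, 6-FAM primer extension, HpaI cut, CE. Bidirectional fit vs DMSO.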

[10] = target: Cellular tumor antigen p53 (Homo sapiens) (UniProt P04637); assay: ATG_p53_CIS: Attagene CIS-FACTORIAL HepG2 Assay for human p53 Transcription Factor (AID 2282994); details: HepG2 p53 cis-element reporter, Attagene mRNA; actives raise or lower the signal
Cellular tumor antigen p53 (Homo sapiens), sequence (P04637 whole entry, looked up): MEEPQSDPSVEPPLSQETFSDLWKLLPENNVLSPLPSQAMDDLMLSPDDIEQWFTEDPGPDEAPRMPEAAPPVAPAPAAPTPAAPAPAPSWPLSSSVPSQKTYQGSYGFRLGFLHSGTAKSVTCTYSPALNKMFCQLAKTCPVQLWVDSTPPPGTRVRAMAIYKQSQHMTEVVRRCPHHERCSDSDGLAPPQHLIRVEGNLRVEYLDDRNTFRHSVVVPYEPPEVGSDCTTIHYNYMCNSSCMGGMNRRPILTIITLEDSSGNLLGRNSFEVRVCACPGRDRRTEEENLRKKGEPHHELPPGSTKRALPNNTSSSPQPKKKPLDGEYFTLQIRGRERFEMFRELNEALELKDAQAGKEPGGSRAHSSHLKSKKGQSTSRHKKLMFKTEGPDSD
Method in brief: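 HepG2, transient MRTU transfection (cis promoter elements, endogenous TFs); 24 h dosing; RNA isolation, RT-PCR, 6-FAM primer extension, HpaI digest, CE fluorescence; bidirectional fit vs DMSO.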

[11] = BSK_3C_TissueFactor: BioMAP Diversity Plus: 3C Assay for Tissue Factor Biomarker Activity (AID 2282997); details: BioMAP 3C HUVEC, tissue factor biomarker readout; actives raise or lower the signal
Method in brief: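 ELISA read-out of Tissue Factor levels on human umbilical vein endothelium collected 24 h after chemical dosing. Gain or loss of signal was fitted relative to DMSO.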

[12] = BSK_3C_uPAR: BioMAP Diversity Plus: 3C Assay for Urokinase-type plasminogen activator receptor (uPAR) Biomarker Activity (AID 2282998); details: BioMAP 3C HUVEC, uPAR biomarker ELISA; actives raise or lower the signal
Method in brief: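 Readout: ELISA for surface uPAR. System: human umbilical vein endothelial primary cells, 24 h after chemical exposure. Analysis: bidirectional fit, DMSO baseline.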

[13] = BSK_3C_VCAM1: BioMAP Diversity Plus: 3C Assay for Vascular cell adhesion molecule 1 (VCAM1) Biomarker Activity (AID 2282999); details: BioMAP 3C HUVEC, VCAM1 ELISA, cytokine-stimulated; actives raise or lower the signal
Method in brief: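 Endothelial cells from human umbilical vein are treated with test chemical. At 24 h, VCAM-1 is measured by ELISA, and responses in either direction are fitted relative to DMSO.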

[14] = BSK_4H_Eotaxin3: BioMAP Diversity Plus: 4H Assay for Eotaxin 3 Biomarker Activity (AID 2283000); details: primary human endothelial cells (HUVEC); actives raise or lower the signal;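 also: CCL26 protein level quantified by ELISA in parallel with SRB cytotoxicity check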
Method in brief: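 Chemicals were added to human umbilical vein endothelium cultures, and Eotaxin-3 was quantified by ELISA at 24 h. Values were derived by bidirectional fitting with DMSO serving as negative control and activity baseline.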

[15] = ATG_M_32_TRANS: Attagene TRANS-FACTORIAL HepG2 Assay for M32 Transcription Factor (Internal Marker) (AID 2282984; active = hit-call score of the fitted dose curve at least 0.9, where 1 is the maximum;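 also: transcript level of a background control reporter unit measured by RT-PCR and capillary electrophoresis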); details: HepG2 Attagene TRANS M32 internal marker reporter
Method in brief: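 Measures reporter mRNA induction in human HepG2 liver cells after 24 h chemical treatment. Transcripts from transiently transfected GAL4-UAS reporter units are amplified, fluorescently labelled and sized by capillary electrophoresis; gain of signal relative to DMSO.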

[16] = ATG_NF_kB_CIS: Attagene CIS-FACTORIAL HepG2 Assay for human Nuclear Factor Kappa B (NF-kB) (AID 2282991); details: HepG2 Attagene cis-factorial NF-kB reporter mRNA; actives raise or lower the signal
Method in brief: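 HepG2, transient multi-reporter transfection, cis promoter elements (endogenous TFs). 24 h exposure. Total RNA → RT → PCR → 6-FAM label → HpaI → CE. Gain/loss vs DMSO.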

[17] = ATG_Oct_MLP_CIS: Attagene CIS-FACTORIAL HepG2 Assay for human Octamer-Binding Transcription Factor (Oct) (AID 2282993); details: HepG2 Attagene cis-factorial Oct reporter, mRNA; actives raise or lower the signal
Method in brief: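 Transfected HepG2 cells, 24 h treatment. Reporter mRNA quantified by RT-PCR–capillary electrophoresis; bidirectional fitting against DMSO.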

[18] = target: Bile acid receptor (Homo sapiens) (UniProt Q96RI1); assay: ATG_FXR_TRANS: Attagene TRANS-FACTORIAL HepG2 Assay for Farnesoid X Receptor (FXR) (AID 2282979; active = hit-call score of the fitted dose curve at least 0.9, where 1 is the maximum;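 also: hits raise reporter mRNA above DMSO so AC50 marks FXR activation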); details: HepG2 Attagene TRANS FXR-GAL4 reporter transcription
Bile acid receptor (Homo sapiens), sequence (Q96RI1 whole entry, looked up, the tested form may be a part): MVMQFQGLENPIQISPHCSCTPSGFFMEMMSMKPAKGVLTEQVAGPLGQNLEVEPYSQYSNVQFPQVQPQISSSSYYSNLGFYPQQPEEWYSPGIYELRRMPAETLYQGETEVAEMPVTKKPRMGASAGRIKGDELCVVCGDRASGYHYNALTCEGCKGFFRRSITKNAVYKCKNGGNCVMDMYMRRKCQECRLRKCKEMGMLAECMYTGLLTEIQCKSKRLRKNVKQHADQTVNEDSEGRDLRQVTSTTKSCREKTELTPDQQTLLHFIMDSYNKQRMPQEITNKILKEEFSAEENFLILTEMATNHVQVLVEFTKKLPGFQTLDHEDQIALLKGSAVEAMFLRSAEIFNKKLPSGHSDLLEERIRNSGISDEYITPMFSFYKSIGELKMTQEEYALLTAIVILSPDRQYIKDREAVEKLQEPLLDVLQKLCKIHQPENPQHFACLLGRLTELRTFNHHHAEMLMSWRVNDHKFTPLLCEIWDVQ
Method in brief: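 Transient transfection of HepG2 with multiplexed GAL4-UAS reporter units; exogenous FXR-GAL4 chimera. Dose 24 h → TriZol RNA → oligo(dT) RT → PCR, 6-FAM primer extension, HpaI cut → CE. Gain vs DMSO.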

[19] = target: Oxysterols receptor LXR-alpha (Homo sapiens) (UniProt Q13133); assay: ATG_LXRa_TRANS: Attagene TRANS-FACTORIAL HepG2 Assay for human Liver X Receptor alpha (LXRa) (AID 2282980; active = hit-call score of the fitted dose curve at least 0.9, where 1 is the maximum); details: HepG2 Attagene TRANS reporter, LXRa transactivation
Oxysterols receptor LXR-alpha (Homo sapiens), sequence (Q13133 whole entry, looked up, the tested form may be a part): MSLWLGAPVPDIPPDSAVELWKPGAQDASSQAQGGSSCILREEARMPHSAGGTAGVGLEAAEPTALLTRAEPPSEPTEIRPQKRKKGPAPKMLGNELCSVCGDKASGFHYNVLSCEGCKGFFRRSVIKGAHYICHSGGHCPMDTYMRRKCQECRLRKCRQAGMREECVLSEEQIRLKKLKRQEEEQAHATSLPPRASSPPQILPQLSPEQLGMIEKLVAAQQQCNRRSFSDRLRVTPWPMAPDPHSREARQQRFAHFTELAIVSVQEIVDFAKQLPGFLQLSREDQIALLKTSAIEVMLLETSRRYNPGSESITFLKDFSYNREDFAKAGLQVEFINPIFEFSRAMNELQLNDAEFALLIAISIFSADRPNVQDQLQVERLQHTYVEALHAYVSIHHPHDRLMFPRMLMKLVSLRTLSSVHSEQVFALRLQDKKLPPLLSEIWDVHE
Method in brief: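 Transfect HepG2 with GAL4-UAS multiplex reporter constructs (TRANS format, chimeric receptor-GAL4); treat 24 h; extract RNA, reverse-transcribe, PCR-amplify, FAM-label, HpaI-digest; resolve fragments by capillary electrophoresis. Upward response vs DMSO.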

[20] = target: Oxysterols receptor LXR-beta (Homo sapiens) (UniProt P55055); assay: ATG_LXRb_TRANS: Attagene TRANS-FACTORIAL HepG2 Assay for human Liver X Receptor beta (LXRb) (AID 2282981; active = hit-call score of the fitted dose curve at least 0.9, where 1 is the maximum); details: HepG2 Attagene TRANS GAL4-LXRb reporter, mRNA
Method in brief: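 Transient transfection HepG2 (multiplexed RTUs, GAL4-UAS); NR-Gal4 chimera; 24 h exposure; RNA → RT-PCR → 6-FAM primer extension → HpaI → CE; increase vs DMSO.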

Measured: AC50

CCc1cccc(CC)c1N
not listed: [15] | [16] | [17] | [18] | [19] | [20]
inactive: all other assays above

CCCC(CCC)C(=O)O
not listed: [2] | [7] | [10] | [18] | [19] | [20]
inactive: all other assays above

O=c1[nH]cnc2c1ncn2[C@H]1CC[C@@H](CO)O1
inactive: [1] | [3] | [4] | [6] | [8] | [9] | [11] | [12] | [13] | [14]

OC(Cn1cncn1)(Cn1cncn1)c1ccc(F)cc1F
inactive: [1] | [4] | [6] | [8] | [9] | [17] | [10] | [11] | [12] | [13] | [14]

OCCNCCO
not listed: [4] | [7] | [10] | [16] | [18] | [19] | [20]
inactive: all other assays above

Cc1ncc([C@@H](CCCCCCc2ccc3c(n2)NCCC3)CC(=O)O)cn1
not listed: [1] | [3] | [5] | [10] | [16]
inactive: all other assays above

OCCOCCOCCO
not listed: [2] | [5] | [16] | [17] | [18] | [19] | [20]
inactive: all other assays above

Cn1c(=O)c2[nH]cnc2n(C)c1=O
not listed: [1] | [3] | [16] | [19] | [20]
inactive: all other assays above

FC(F)C(F)(F)COCC1CO1 (stereo not drawn)
not listed: [1] | [2] | [7] | [16] | [20]
inactive: all other assays above

CC(C)CCCCCCOC(=O)C1CCCCC1C(=O)OCCCCCCC(C)C (stereo not drawn)
not listed: [1] | [2] | [7] | [10] | [15] | [16] | [17] | [19]
inactive: all other assays above

O=C1CN(N=Cc2ccc([N+](=O)[O-])o2)C(=O)N1
inactive: [1] | [3] | [15] | [5] | [8] | [17] | [10] | [11] | [12] | [13] | [14]

O=C(O)c1ccc2c(c1)nc(C(=O)NC1CCN(C3CC3)CC1)n2Cc1cc(-c2ccc(Cl)s2)on1
not listed: [1] | [5] | [7] | [15] | [17] | [19] | [20]
inactive: all other assays above

c1ccc2cc3ccccc3cc2c1
active: [11] 2030 nM
not listed: [2] | [3] | [4] | [7] | [17] | [18] | [19] | [20]
inactive: all other assays above
